An excerpt weighted towards active compounds, which were near 9.3% of everything screened.
ELG1 DNA repair = qHTS screen for small molecules that inhibit ELG1-dependent DNA repair in human embryonic kidney (HEK293T) cells expressing luciferase-tagged ELG1; 330,000 compounds, 2.3% hits; Potency, µM (highest dose often 46.1 µM), without a hit: at the highest dose activity change, negative = inhibition, hits mostly inhibitors; HEK293T ELG1-luciferase reporter, luminescence, 16 h; DNA damage induced by 5-fluorouridine; further: on the % scale 0 is the no-effect control and ±100 the full control effect; nearly all actives have a fitted effect of over 55% in size
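In this reporter screen, reduction of luminescence relative to DMSO vehicle indicated activity. Compounds and 5-fluorouridine were added together to 2,000 cells per well, incubated for 16 hr at 37 °C, then developed with ONE-Glo.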
ELG1 genotoxic = qHTS screen for small molecules that induce genotoxicity in human embryonic kidney (HEK293T) cells expressing luciferase-tagged ELG1. Potency, µM (series often up to 46 µM), inactives show top-dose activity change, positive = activation, actives largely listed as activators. HEK293T ELG1-luciferase reporter, luminescence, 16 h. 330,000 compounds, 1.3% hits; further: % of control where 0% means no effect; nearly all actives have a fitted effect of over 60% in size
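Genotoxic stress is detected as increased luminescence from luciferase-tagged ELG1 in HEK293T cells, measured with ONE-Glo after a 16 hr treatment at 37 °C.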
NPC1 prom act = qHTS Assay for NPC1 Promoter Activators | AID 485313, 2010 | Potency, µM (doses to about 9.22 µM), inactives show top-dose activation, actives largely listed as activators | 320,000 compounds, 2.4% hits | Huh7 NPC1 promoter luciferase reporter, 24 h; further: % of control where 0% means no effect; nearly all actives have a fitted effect of over 60% in size
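Readout is luciferase luminescence, reflecting NPC1 promoter activation in stably transfected Huh7 cells after 24 h compound exposure at 37 °C in reduced-serum medium with 10% FBS.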
SMN2 splice up = qHTS Assay for Enhancers of SMN2 Splice Variant Expression; HEK293 SMN2-luciferase splicing reporter, luminescence, 30-36 h; Potency, µM (series often up to 46.1 µM), for the others: top-dose activity change, positive = activation, actives largely listed as activators; 210,000 compounds, 2.8% hits; AID 1458, 2008; further: % of control where 0% means no effect; nearly all actives have a fitted effect of over 55% in size
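HEK293 cells carry an SMN2 […]–luciferase reporter in which exon 7 inclusion puts luciferase in frame. Cells were plated 10-12 h before compound addition, then incubated 30-36 h at 37C. ONE-Glo luminescence was read; sodium butyrate at 4.5 mM final served as control.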
FLuc counter = qHTS profiling assay for firefly luciferase inhibitor/activator using purifed enzyme and Km concentrations of substrates (counterscreen for miR-21 project) | Luciferin 4-monooxygenase (Photinus pyralis), P08659 | purified FLuc, Km substrates, luminescence inhibition | Potency, µM (series often up to 57.5 µM), inactives show at the highest dose activity change, negative = inhibition, usual class: inhibitors | 360,000 compounds, 6.9% hits;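 further: plate controls were vehicle for no effect and reference inhibitor for full effect; nearly all actives have a fitted effect of over 55% in size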
Target sequence (P08659 whole entry, looked up): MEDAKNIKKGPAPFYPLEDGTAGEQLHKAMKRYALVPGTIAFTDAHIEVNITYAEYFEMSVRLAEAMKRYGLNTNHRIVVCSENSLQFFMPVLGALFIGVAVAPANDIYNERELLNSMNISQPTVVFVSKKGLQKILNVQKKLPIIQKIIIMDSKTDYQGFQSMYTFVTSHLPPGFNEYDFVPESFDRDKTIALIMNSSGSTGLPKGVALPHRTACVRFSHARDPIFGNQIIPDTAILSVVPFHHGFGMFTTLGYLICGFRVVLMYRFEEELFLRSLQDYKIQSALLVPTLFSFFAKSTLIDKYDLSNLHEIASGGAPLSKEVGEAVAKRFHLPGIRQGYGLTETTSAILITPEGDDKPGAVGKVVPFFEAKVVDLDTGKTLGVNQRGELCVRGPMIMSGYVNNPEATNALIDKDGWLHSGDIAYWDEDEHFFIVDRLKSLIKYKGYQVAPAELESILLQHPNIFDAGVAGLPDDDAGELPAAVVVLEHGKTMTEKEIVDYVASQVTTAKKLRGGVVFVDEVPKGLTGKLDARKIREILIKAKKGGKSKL
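Purified P. pyralis luciferase, 10 nM final, with Km-level 10 uM D-luciferin and 10 uM ATP in 50 mM Tris acetate pH 7.5, 10 mM Mg acetate, 0.01% Tween-20, 0.05% BSA; 6-point qHTS titration about 60 µM downward; luminescence read.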
Rab9 prom act = qHTS Assay for Rab9 Promoter Activators; Huh7 Rab9 promoter-luciferase reporter, luminescence, 24 h; Potency, µM (top dose mostly 9.22 µM), inactives show top-dose activation, negative = inhibition, actives largely listed as activators; AID 485297, 2010; 320,000 compounds, 2.8% hits; further: % of control where 0% means no effect; nearly all actives have a fitted effect of over 60% in size
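Rab9 promoter-driven luciferase in stably transfected Huh7 cells; 1500 cells/well rested 2 h, exposed to compound in DMSO for 24 h at 37 °C, 5% CO2. Luminescence read 10 min after adding luciferase reagent at ambient temperature.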
An asterisk follows results filed as active; ? = inconclusive; . = not tested or not shown; [ ] = dose if it differs, or a comment. The call rests on the fitted dose curve; in most records, active means well fitted curve in the direction sought with a large enough effect; inconclusive means small, poorly fitted or top-dose-only effect, or another doubt; inactive means no such curve, though single readings can be large; an effect the other way counts as inactive or inconclusive. Potency means the concentration at half of the fitted maximal effect.

SMILES | ELG1 DNA repair | ELG1 genotoxic | NPC1 prom act | SMN2 splice up | FLuc counter | Rab9 prom act
Cc1ccc(Cn2nnc3c(=O)[nH]c(C4CCN(S(=O)(=O)c5ccccc5)CC4)nc32)cc1 | 1% | 2% | 1% | 8% | -1% | 7%
CNc1nc(N)c(C(=O)Nc2cc(C)on2)s1 | ? | 13% | ? | 14µM* | ? | ?
C#CC(C)(CC)NC(=O)Cn1nnc(-c2ccc(OCc3ccccc3Cl)cc2)n1 (stereo unspecified) | . | . | . | -19% | -18% | .
COc1ccccc1-n1cc(C(=O)NCC(=O)N2CCN(c3ccccn3)CC2)c2ccccc2c1=O | ? | 12% | 16% | . | 3.4µM* | 17%
CC1CCCC(C)N1C(=O)CSc1nc(N)cc(N)n1 (stereo unspecified) | 0% | 0% | 1% | . | 7% | -2%
O=c1c2c(C(F)(F)F)cc(C(F)(F)F)nc2[nH]n1-c1ccccc1 | 26µM* | -26% | 9% | 2% | -15% | -10%
CC(C(=O)Nc1ccc(F)c(F)c1)N1CCN(C)CC1 (stereo unspecified) | -8% | 0% | -2% | . | 5% | -3%[1.84 µM]
O=C(c1ccco1)N1CCCN(Cc2nc(-c3ccc4c(c3)OCO4)no2)CC1 | 6% | -4% | 5% | . | -14% | 0%
CCCCOc1ccc(CSCCN=C(N)N)cc1 | ? | 15µM* | -15% | . | 21µM* | -13%
Clc1ccc(N=NN2CCOCC2)cc1 | ? | ? | 18% | . | 17µM* | 21%
Cc1cc(SCC(=O)OCC(=O)NCc2ccc3c(c2)OCO3)c(C)cc1Br | -3% | 0% | 0% | -16% | 5% | 3%
COc1ccc(-c2csc(-c3cccs3)n2)c(OC)c1 | ? | 2.1µM* | ? | 11µM* | 3.4µM* | 1.3µM*
COc1ccc(/C=N\NC(=O)C2=NNC(=O)C2C)cc1 (stereo unspecified) | ? | ? | ? | 7% | 6µM* | ?
CCOc1ccccc1NC(=O)n1ncc2c(C)cccc21 | ? | 4% | 4µM* | . | 7.6µM* | 2.5µM*
COC(=O)c1cc(-c2ccc(OC)cc2)n[nH]1 | ? | ? | ? | ? | 27µM* | ?
COc1cccc(-c2nnc(-c3ccc(C)o3)o2)c1 | ? | ? | 1.1µM* | 2.8µM* | 1.7µM* | 0.71µM*
COc1ccc2nc(NC(=O)c3ccc(-c4cccc([N+](=O)[O-])c4)o3)sc2c1 | 8% | 4% | 1% | -14% | -5% | 7%
CCN(CC)S(=O)(=O)c1ccc(C)c(NC(=S)N2CCN(C/C=C/c3ccccc3)CC2)c1 | 12µM* | -17% | -28% | -58% | -5% | -33%
CCCN(CCC)C(=O)C[n+]1cccc(/C=N/O)c1 | 5% | 0% | -1% | 16% | 15% | -4%
Fc1ccc(-c2nnc(-c3ccc(Cl)cc3Cl)o2)cc1 | ? | 1.6µM* | 0.22µM* | 1µM* | 0.48µM* | 0.32µM*
CCN(CC)S(=O)(=O)c1cc(NC(=O)C(=O)c2c(-c3ccccc3)cc3ccccn23)ccc1C | 16µM* | -18% | -6% | -61% | 7% | -6%
COc1ccc2c(c1)OC/C(=C/c1ccc(OC)c(OC)c1)C2=O | . | . | . | -103% | . | .
COc1ccc(NC(=O)NC2CCCCCCC2)cc1 | ? | 9.2µM* | 0.89µM* | . | 6µM* | 1.4µM*
COc1ccc(S(=O)(=O)N2CCCc3ccccc32)cc1OC | ? | ? | -2% | . | 19µM* | -6%
CCc1ccc(C(=O)c2oc3nc(C)cc(C)c3c2N)cc1 | 14% | 6% | 3% | -5% | 15µM* | 24%
Cc1c(NC(=O)c2ccc3nsnc3c2)cccc1[N+](=O)[O-] | 4% | -5% | -6% | . | 0% | 3%

Screens: PubChem BioAssay, National Center for Advancing Translational Sciences (NCATS)
